In all, about 340,000 compounds went through this assay and about 5,100 (1.5%) were called active. The sample holds actives, similar compounds and a random draw of the others, so the mix is not that of the screen. Values without a mark were called inactive.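 The calls were made as follows: active = mean Tm shift, scaled 0 neutral to 100 positive control, at about 1.3% or above, every replicate too (limit read from the data); inconclusive = no clear call, values can overlap the other calls; inactive = the rest.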

The target in the assay is Fibroblast growth factor 22 (Homo sapiens) (UniProt Q9HCT0). Kind of assay: binders of human FGF22 protein, primary screen, FGF22 synaptogenesis inhibitor project, biophysical, thermal shift, single point (AID 651658). The settings on record: recombinant FGF22 thermal shift, SYPRO orange fluorescence; at 9.99 µM; stronger effect = higher value; percent of sucrose octasulfate shift, DMSO zero.
Fibroblast growth factor 22 (Homo sapiens), sequence (Q9HCT0 whole entry, looked up): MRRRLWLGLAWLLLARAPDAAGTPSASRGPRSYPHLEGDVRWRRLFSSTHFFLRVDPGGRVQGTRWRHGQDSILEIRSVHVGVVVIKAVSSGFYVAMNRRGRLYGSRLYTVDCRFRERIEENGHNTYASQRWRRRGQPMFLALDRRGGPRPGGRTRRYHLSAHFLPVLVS
In the case of `CC(C)NC(=O)Nc1ccc2c(c1)C(=O)N([C@@H](C)CO)C[C@H](C)[C@@H](CN(C)Cc1ccc(C(=O)O)cc1)OCCCC[C@H](C)O2`, the activity (Tm shift, normalised) is 0.548%.
The value for `Cc1ccc(SC(C)C(=O)NCc2ccc(F)cc2)cc1` (stereo not drawn) was 43.3% (active); that for `COc1cc(OC)cc(-c2nc3ccccc3c(=O)n2NC(=O)c2cccnc2Cl)c1` was 0.323%; that for `COc1ccc(NC(=O)N(C)C[C@@H]2OCCCC[C@@H](C)Oc3ccc(NC(=O)C4CCCCC4)cc3C(=O)N([C@@H](C)CO)C[C@@H]2C)cc1` was -0.291%.
Turning to `O=C(C[C@H]1C[C@H]2c3cc(NC(=O)Nc4ccc(F)cc4)ccc3O[C@H]2[C@@H](CO)O1)NCC1CC1`, the activity (Tm shift, normalised) was -0.077%.
The value for `O=C(CN1CCCCCC1)NCCN1C(=O)S/C(=C\c2ccccc2Cl)C1=O` was 0.458%.
With `O=C(C[C@H]1C(=O)N(c2ccc(F)c(F)c2)C[C@@H]1Cc1ccccc1)Nc1ccccc1` the figure was -0.246%; with `Cc1c(/C=N\NC(=O)c2cc3ccccc3o2)c2ccccc2n1C`, 0.961%; with `CCn1c(SCC(=O)Nc2nccs2)nnc1-c1ccco1`, 43.5% (active).
The value for `O=C(NC[C@@H]1[C@@H](c2ccccc2)[C@H](CO)N1C(=O)Cc1cccnc1)C1CC1` was -1.07%; that for `COc1ccc(Cc2nc3ccc(C(=O)N4CCC(N(C)C)C4)cc3o2)cc1` (stereo not drawn) was -0.031%; that for `C[C@H]1CN([C@@H](C)CO)C(=O)c2cc(N(C)C)ccc2O[C@@H]1CN(C)Cc1ccccc1` was 0.118%.
On to `CCS(=O)(=O)N1Cc2cc(C(=O)N(C)C)nc(-c3cccc(-c4ccc(C#N)cc4)c3)c2[C@H]1CCO`, for which the activity (Tm shift, normalised) was -0.41%.
The value for `CN(C)C(=O)C[C@H]1C[C@@H]2c3cc(NC(=O)NC4CCCCC4)ccc3O[C@@H]2[C@@H](CO)O1` was -7.03%; that for `O=C(C[C@@H]1CC[C@@H](NC(=O)c2ccc3c(c2)OCO3)[C@H](CO)O1)NCc1ccc(F)cc1` was -0.125%; that for `CCC(=O)N1CC2(C1)[C@H](c1ccc(-c3ccc(C)cc3)cc1)[C@H](CO)N2S(C)(=O)=O` was -0.095%.
With `Cc1ccc2[nH]cc(CCNC(=O)c3ccc([N+](=O)[O-])cc3)c2c1` the figure was 43.1% (active).
Take `CC(=O)N1c2ccc(S(=O)(=O)N3CCCC(C(=O)NCc4ccc(Cl)cc4)C3)cc2CC1C` (stereo not drawn): the activity (Tm shift, normalised) was 0.095%.
As for `O=C(C[C@@H]1C[C@H]2c3cc(NC(=O)Nc4ccccc4F)ccc3O[C@H]2[C@@H](CO)O1)NC1CCCCC1`, the activity (Tm shift, normalised) is 0.159%.
With `Cc1cc([N+](=O)[O-])nn1CC(=O)Nc1ccc(Cc2ccncc2)cc1` the figure was 43.3% (active); with `CCCNC(=O)N1[C@H](C#N)[C@@H](c2ccccc2)[C@H]1CO`, 0.065%; with `O=C1CC(c2ccccc2)C(=O)N2C(=O)CC(c3ccccc3)C(=O)N12` (stereo not drawn), -0.169%.
The value for `Cc1cc(NS(=O)(=O)c2ccc(NC(=O)c3cccc(OC(F)F)c3)cc2)nc(C)n1` was 0.163%; that for `O=C(Cc1ccccc1Cl)N1CCOCC1` was -0.495%.
The value for `CCN(CC)S(=O)(=O)c1ccc(Cl)c(C(=O)NC(C)C(c2cccs2)N2CCCC2)c1` (stereo not drawn) was 43.4% (active); that for `CC(CNC(=O)Cn1cnc2c(OCc3ccccc3)ncnc21)c1ccccc1` (stereo not drawn) was -0.208%.
As for `CN1c2ccc(C#Cc3cccnc3)cc2[C@H]2[C@H](CCN2S(=O)(=O)c2ccccc2)[C@@H]1CO`, the activity (Tm shift, normalised) is -0.293%.
The value for `Cc1cc(C)cc(OCC(=O)NC(C)c2ccccc2)c1` (stereo not drawn) was 0.179%.
With `Cc1ccc(C(C[N+](=O)[O-])c2c(C)cc3ccccn23)cc1` (stereo not drawn) the figure was 43.8% (active); with `Cc1ccc(S(=O)(=O)c2nc(-c3cccs3)oc2NCc2cccnc2)cc1`, 0.137%.
With `Cc1ccc(S(=O)(=O)N[C@H]2CCC[C@@H]2O)cc1` the figure was -0.275%.
As for `COc1ccc(C[C@@H]2CCc3cnnn3COC[C@H](c3ccccc3)NC2=O)cc1`, the activity (Tm shift, normalised) was 0.006%.
The value for `CCCNC(=O)C[C@@H]1CC[C@@H]2[C@H](COc3ccc(NC(=O)c4cc(F)cc(F)c4)cc3C(=O)N2C)O1` was 0.224%; that for `CC(=O)N(C)C[C@@H]1Oc2cc(-c3ccncc3)ccc2S(=O)(=O)N([C@@H](C)CO)C[C@H]1C` was -0.496%; that for `O=C(C[C@H]1C=C[C@H](NC(=O)Nc2cc(F)ccc2F)[C@H](CO)O1)Nc1ccccc1` was 0.041%.
With `O=C(N[C@@H]1C=C[C@H](CC(=O)N2CCCCC2)O[C@H]1CO)c1cccc(F)c1`, the activity (Tm shift, normalised) is 2.12% (active).
The value for `C/C=C/c1ccc([C@@H]2[C@H](CO)N(CC3CCOCC3)C23CN(S(=O)(=O)CC)C3)cc1` was -0.282%; that for `CCS(=O)(=O)Nc1ccc2c(c1)C(=O)N(C)[C@H]1CC[C@@H](CC(=O)Nc3ccccc3)O[C@H]1CO2` was 0.176%.
With `Cc1noc(C)c1S(=O)(=O)Nc1ccc2c(c1)C(=O)N([C@@H](C)CO)C[C@@H](C)[C@H](CN(C)C(=O)NC(C)C)OCCCC[C@@H](C)O2` the figure was -0.227%; with `O=C(COc1ccc(Cl)cc1)NCc1nnc(SCC(=O)NCC2CCCO2)o1` (stereo not drawn), 42.9% (active).
The value for `O=[N+]([O-])c1ccc2c(c1)C(O)n1nc(-c3ccccc3)nc1S2` (stereo not drawn) was 0.035%; that for `CC(C)=C1C2CCC1C1C(=O)N(NC(=O)c3ccco3)C(=O)C21` (stereo not drawn) was -0.011%; that for `Cc1ccc(S(=O)(=O)NCCC(=O)Nc2ccc(C)c(Cl)c2)cc1C` was 1.75% (active).
Consider `CC(OC(=O)CCCc1c[nH]c2ccccc12)C(=O)Nc1ccc(S(N)(=O)=O)cc1` (stereo not drawn), for which the activity (Tm shift, normalised) is -0.822%.
The value for `CCC(=O)N1C[C@@H](C)[C@@H](OC)CN(C)C(=O)c2ccc(NC(=O)c3ccccc3)cc2OC[C@H]1C` was -0.17%; that for `CC(C)(C)N1C(=O)c2c(C(=O)OCc3ccccc3)[nH]c(-c3ccccc3)c2C1=O` was 2.17% (active); that for `C/C=C/c1ccc2c(c1)O[C@H](CN(C)C(=O)Cc1ccccn1)[C@H](C)CN([C@H](C)CO)S2(=O)=O` was -0.272%.
The value for `CO[C@@H]1CN(C)C(=O)c2cc(NS(=O)(=O)CC(F)(F)F)ccc2OC[C@H](C)N(C)C[C@H]1C` was -0.229%; that for `O=C1c2ccccc2C(=O)N1CCCCCCN1C(=O)c2ccccc2C1=O` was -0.045%.
With `Cc1ccc(C)n1NC(=O)c1ccc([N+](=O)[O-])cc1` the figure was 0.235%.
Consider `CCc1ccccc1NC(=O)CN1CCN(C(=O)c2cc(C3CC3)nn2-c2ccccc2)CC1`, for which the activity (Tm shift, normalised) is 44.1% (active).
On to `CC(=O)c1ccccc1OCc1ccc(C(=O)c2ccccc2)cc1`, for which the activity (Tm shift, normalised) is -0.1%.
The value for `CCOc1ccc(NC(=O)COc2ccc(C(=O)NC3CCCc4ccccc43)cc2OC)cc1` (stereo not drawn) was 0.171%; that for `CN1c2ccc(C3=CCCCC3)cc2[C@@H]2[C@@H](CCN2S(=O)(=O)c2ccccc2F)[C@H]1CO` was -0.132%; that for `Cc1cccc(CN2CCN(C3CN(Cc4cn(Cc5cc(C)cc(C)c5)nn4)S(=O)(=O)C3)CC2)c1` (stereo not drawn) was -0.326%.
With `Cc1cccc(NC(=O)Nc2ccc3c(c2)OCO3)n1` the figure was 43.6% (active); with `CCN(CC(=O)Nc1ccc(Cl)c(S(=O)(=O)N(C)C)c1)Cc1nc2ccccc2c(=O)[nH]1`, 0.133%; with `Cc1ccc(S(=O)(=O)Oc2ccc(/C=N/NC(=O)c3ccncc3)cc2)cc1`, 0.38%.
As to `Cc1cc(N)n(-c2ccc(S(=O)(=O)N3CCCC3)cc2[N+](=O)[O-])n1`, the activity (Tm shift, normalised) was -0.196%.
Regarding `OCCC1CN(Cc2ccccc2-c2ccco2)CCN1Cc1ccsc1` (stereo not drawn), the activity (Tm shift, normalised) is 0.318%.
For the molecule `O=C(Nc1cccc(F)c1)N[C@@H]1CC[C@@H](CCn2cc(Cc3ccccc3)nn2)O[C@@H]1CO`, the activity (Tm shift, normalised) was 0.097%.
The value for `COc1ccc(S(=O)(=O)Nc2ccc3c(c2)C(=O)N([C@H](C)CO)C[C@@H](C)[C@H](CN(C)C(=O)c2ccncc2)OCCCC[C@@H](C)O3)cc1` was -0.014%; that for `O=C(C[C@H]1C[C@H]2c3cc(NC(=O)CC4CC4)ccc3O[C@H]2[C@H](CO)O1)NCc1ccccn1` was 0.96%.
The value for `CC(C(=O)O)n1cnc2sc3c(c2c1=O)CCCC3` (stereo not drawn) was 43.5% (active).
The value for `COc1ccc(C2NC(=O)N(C)C(C)=C2[N+](=O)[O-])cc1` (stereo not drawn) was 0.013%; that for `O=C(Cc1cccs1)N/N=C/c1ccc(OCc2ccccc2)cc1` was 0.285%.
Regarding `O=C(CN(CC1CCCO1)C(=O)CNS(=O)(=O)c1ccc(F)cc1)NCc1ccco1` (stereo not drawn), the activity (Tm shift, normalised) is 43.2% (active).
Turning to `O=C(CN1CCCCCC1)Nc1ccc(Br)cc1[N+](=O)[O-]`, the activity (Tm shift, normalised) is -0.021%.
With `Cc1cccc(S(=O)(=O)N2C[C@@H](O)COC[C@H]3O[C@H](CC(=O)Nc4ccc(-c5ccccc5)cc4)CC[C@@H]32)c1` the figure was 1.98% (active).
The value for `COC(=O)C1=C(N)Oc2cc(C)[nH]c(=O)c2C1c1ccc(Cl)cc1` (stereo not drawn) was -0.032%; that for `COc1cc(C=NNC(=O)c2cccnc2)ccc1OC(=O)c1ccccc1F` was -0.02%; that for `O=C(Cc1ccc(Cl)cc1)NC1CCS(=O)(=O)C1` (stereo not drawn) was -0.305%.
The value for `CN1CCN(/N=C/c2ccc(-c3ccc([N+](=O)[O-])cc3)o2)CC1` was 42.9% (active).
`Cc1ccc(S(=O)(=O)Nc2ccc3c(c2)C(=O)N(C)[C@@H]2CC[C@@H](CC(=O)O)O[C@H]2CO3)cc1`: the activity (Tm shift, normalised) is -0.106%.
In the case of `O=C(CNC(=O)c1ccco1)NNC(=O)c1ccc(Br)cc1`, the activity (Tm shift, normalised) is -0.466%.
With `CC1CCCN(CC(O)COc2ccc3c(c2)OCO3)C1` (stereo not drawn) the figure was 0.154%; with `Cc1ccc(S(=O)(=O)N(Cc2ccccc2)c2ccccn2)cc1[N+](=O)[O-]`, -0.192%.
As for `CN1CCN(C(=O)C[C@H]2CC[C@H]3[C@@H](COc4ccc(NC(=O)C5CCC5)cc4C(=O)N3C)O2)CC1`, the activity (Tm shift, normalised) is -0.349%.

Values taken from PubChem BioAssay AID651658 (Broad Institute, 2012).
